“And” between values parts separate entries of the source, which are not always exact repeats. Equal values may be shown once. Hit rate of the full screen: of about 640,000 compounds, about 9,300 (1.5%) were called active. No stated cut-off is given here; in the data, active means inhibition above about 32%; inactive means the rest. What follows is part of a selection rich in actives, with near analogues and random picks from the rest.
test: TEAD-YAP interaction inhibition, primary screen, TEAD-YAP interaction inhibitor project, luminescence, HEK-TIYL cells (AID 1259422); settings: TEAD-Gal4/YAP UAS-luciferase luminescence, at 9.12 µM, hits give high values;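 further: 0% = median of test compound wells and 100% = reference inhibitor wells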

Compound | inhibition
C=CCn1c(NCCCN(C)C)cc(=O)n(C)c1=O | 1.12% (inactive)
COc1ccc(CCNC(=O)c2cc(-c3ccccc3OC)n[nH]2)cc1OC | 2.42% (inactive)
CCOCCOC(=O)C1=C(C)NC2=C(C(=O)CC(c3cccs3)C2)C1c1ccc(OC(C)=O)cc1 (configuration not stated) | 7.32% (inactive)
O=C(Nc1ccccc1)c1ccc(CSc2ccc(Cl)cc2)cc1 | 1.08% (inactive)
O=C(CN1CCOCC1)NCC1(c2ccccc2)CCCC1 | 4.7% (inactive)
O=C(CN1C(=O)c2ccccc2S1(=O)=O)N1CCN(Cc2ccccc2)CC1 | -9.54% (inactive)
COc1cccc(NC(=O)CSc2nnc(-c3ccc(F)cc3)c(-c3ccc(F)cc3)n2)c1 | 16.5% (inactive)
CCOc1cc(/C=C(\C#N)c2nc(-c3cccs3)c(NC(C)=O)s2)ccc1O | 41.9% (active)
COc1ccc2c(c1)CC(C(=O)Nc1ccc(-c3cn[nH]c3)cc1OCc1ccccc1)CO2 (configuration not stated) | -15.1% (inactive)
C=C(Br)Cn1c(C(C)O)nc2ccccc21 (configuration not stated) | 1.71% (inactive)
O=C(CNC(=O)c1ccc(Br)o1)OCC(=O)c1ccc(Br)cc1 | 4.37% (inactive)
Cc1nc(-c2ccc(NC(=O)c3cccs3)cc2)cs1 | 48.2% (active)
Cc1ccc2nc(NCc3ccccc3)nc(-c3ccccc3)c2c1 | -0.32% (inactive)
CCOc1ccccc1-c1noc(-c2cccs2)n1 | -16.8% (inactive)
COc1ccc(NC(=O)CN2CCN(C)CC2)c(OC)c1 | -0.51% (inactive)
CCCNc1cc(-c2cccc(N)c2)ncn1 | -10.6% (inactive)
C=CCN1C(=S)NC2CC1(C)Oc1c(OC)cccc12 (configuration not stated) | 2.23% (inactive)
CCNC(=O)CCc1nc(-c2cccc(C)c2)no1 | -13.2% (inactive)
N#Cc1c(NC(=O)c2cc([N+](=O)[O-])ccc2Cl)sc2c1CCC2 | 32.6% (active)
Cc1cc(C)c(NC(=O)c2c(Cl)nc(C)c(Cl)c2C)c(C)c1 | -2.91% (inactive)
O=C(Nc1nc(-c2ccc3ccccc3c2)cs1)c1cc(-c2ccc(Br)cc2)nc2ccccc12 | -0.33% (inactive)
O=C(Nc1ccc(C23CC4CC(CC(C4)C2)C3)cc1)c1cccs1 | 85.4% (active)
CCn1c(=O)c2ccccc2n2c(SCC(=O)N(C)C3CCCCC3)nnc12 | -7.16% (inactive)

Compound | inhibition
Cn1nccc1C(=O)NC1CCCc2c1cnn2-c1ccc(F)cc1F (configuration not stated) | 55.8% (active)
O=C(NCCO)c1cccc(-c2cnn3c(N4CCCCC4CCO)ccnc23)c1 (configuration not stated) | -6.65% (inactive)
Cc1ccc(C(=O)Nc2nccs2)cc1C | -7.57% (inactive)
O=S(=O)(/C=C/c1ccccc1)N1CCN(CC(O)COCc2ccccc2)CC1 (configuration not stated) | 1.15% (inactive)
COC(=O)c1cc2occc2n1CC(=O)N(C)c1ccccc1 | 4.95% (inactive)
O=C(COc1ccc(Cl)cc1)Nc1ncc(Cc2ccc(F)cc2)s1 | 5.3% (inactive)
NC(=O)c1ccc(-c2nc(NC3CC3)c3ncn(C4CCCCC4)c3n2)cc1 | 18% (inactive)
COC(=O)c1cnn2c(C(F)(F)F)cc(-c3ccc(Br)cc3)nc12 | 13.7% (inactive)
COC(=O)c1ccc(CSc2cc(N3CCN(c4ccccc4F)CC3)ncn2)o1 | -17.6% (inactive)
CC(Oc1ccccc1)c1nc(-c2ccccn2)no1 (configuration not stated) | -32.3% (inactive)
CC1=C(C(=O)Nc2ccc(Cl)cc2)C(c2c(Cl)cccc2Cl)NC(=O)N1 (configuration not stated) | 37.4% (active)
CC(C)N(C(=O)NCCC(=O)c1ccc(F)cc1)C(C)C | -1.1% (inactive)
CCOC(=O)N1CCN(c2cc(NCCO)c3c4c(onc24)-c2ccccc2C3=O)CC1 | 17.6% (inactive)
COc1cc2nc(/C=C/c3ccco3)oc(=O)c2cc1OC | 0.76% (inactive)
CCOC(=O)/C(N=Nc1ccc2c(c1)OCCO2)=C(/O)c1ccc([N+](=O)[O-])cc1 | 88.1% (active)
c1ccc2c(c1)OCC(c1nc3ccc(-c4ccncc4)cc3[nH]1)O2 (configuration not stated) | -24.1% (inactive)
O=C1/C(=C/c2cccnc2)Oc2cc(OC(=O)C3CC3)ccc21 | 33.5% (active)
O=C(Nc1c(C(=O)N2CCC(Cc3ccccc3)CC2)cnn1-c1ccccc1)c1ccco1 | -7.49% (inactive)
O=C(NCCCO)/C(=C/c1ccc([N+](=O)[O-])cc1)NC(=O)c1ccco1 | 1.95% (inactive)
c1cncc(CNc2nccc(Nc3ccc(N4CCOCC4)cc3)n2)c1 | 1.72% (inactive)
CC(C)C(=O)NCC1CCC2(CCN(Cc3nc(-c4ccccc4)cs3)CC2)O1 (configuration not stated) | 96.7% (active)
N#C/C(=C\c1ccc(N2CCOCC2)cc1)c1ccccn1 | 90.2% (active)
Cc1[nH]ncc1-c1ccc2nc(NC(=O)C3COc4ccccc4C3)sc2c1 (configuration not stated) | 60.2% (active)

Compound | inhibition
Cc1cccc(N2CCN(C(=O)Cn3ncc4c(=O)oc5ccccc5c43)CC2)c1C | 63% (active)
O=C(N/N=C\c1cccc([N+](=O)[O-])c1)c1ccccc1I | -11.5% (inactive)
Cn1ncc(I)c1C(=O)N1CCc2ccccc2C1 | -9.15% (inactive)
CC(=O)Nc1ccc(Nc2cc(C)nc(-n3nc(C)cc3C)n2)cc1 | 36% (active)
O=C(N/N=C/c1cccc2ccccc12)C(=O)N/N=C/c1cccc2ccccc12 | 0.24% (inactive)
CSc1nnc(-c2ccncc2)n1CCCN1CCCC1=O | 58.9% (active)
Cn1ncc(Cl)c1-c1nc2ccccc2[nH]1 | -8.92% (inactive)
Cc1nc(NC(=O)c2ccoc2C)sc1C | -21.2% (inactive)
COc1ccc(-c2nc(NCc3ccccc3)c3ncn(Cc4ccc(C(F)(F)F)cc4)c3n2)cc1 | 5.78% (inactive)
Nc1cc(Oc2ccc3ccccc3c2)c(Cl)cc1[N+](=O)[O-] | 2.07% (inactive)
CCOC(=O)C1=C(Cl)c2ccccc2NC1Cl (configuration not stated) | 2.33% (inactive)
C=CCn1c(SCC(=O)N2CCOCC2)nc2scc(-c3ccccc3Cl)c2c1=O | 49.9% (active)
Cc1ccc2oc(-c3ccc(C)c(NC(=O)c4ccc([N+](=O)[O-])o4)c3)nc2c1 | -28.6% (inactive)
c1ccc(OCCNc2cc(-c3ccccc3)ncn2)cc1 | -25.8% (inactive)
O=C(NCc1ccccc1)c1csc(Nc2ncccn2)n1 | 5.56% (inactive)
O=C(Cc1ccsc1)N1CCC[C@@H]2CN(C/C=C/c3ccccc3)CC[C@H]21 | -4.71% (inactive)
O=C(CSc1nc(=O)[nH]c2c1CCC2)N1CCCCCC1 | 1.26% (inactive)
CCOc1ccc(C(=O)CCC(=O)OCC(=O)c2ccc3c(c2)OCCO3)cc1 | 5.42% (inactive)
COc1ccc(N=C2SC(C(=O)Nc3ccc(C)cc3C)CC(=O)N2CCc2ccc(OC)c(OC)c2)cc1 (configuration not stated) | 9.84% (inactive)
CN(C)CCNc1ccnc2c(-c3cccc(O)c3)cnn12 | 2.13% (inactive)
COc1cccc(/C=C/C(=O)NCC(=O)O)c1OC | -11.1% (inactive)
CN(C)C(=O)c1cc(-c2cn[nH]c2)ccc1NC(=O)OCc1ccccc1 | -2.11% (inactive)
CC(=O)Nc1ccc(Nc2nc(Cl)nc3c2ncn3-c2ccsc2)cc1 | 33.8% (active)

Compound | inhibition
O=C(O)c1nnn(-c2ccccc2)c1C(=O)O | 5.21% (inactive)
Cc1ccnc(NC(c2ccc(O)cc2)c2ccc3ccc(C)nc3c2O)c1 (configuration not stated) | -16.1% (inactive)
COc1ccc(/C=C2/N=C(c3cccc4ccccc34)OC2=O)c(OC)c1OC | -1.88% (inactive)
O=C(CSc1nc2ccccc2s1)NNC(=O)C1CCCO1 (configuration not stated) | 1.6% (inactive)
CCCCCCOC1OC(COC(C)=O)C(OC(C)=O)C(OC(C)=O)C1NC(C)=O (configuration not stated) | 10.2% (inactive)
O=c1cc(-c2ccccc2)nc(NNc2ccccc2)[nH]1 | 2.03% (inactive)
CC(C)c1ccc(S(=O)(=O)N2CCN(C(=O)/C=C/c3ccccc3)CC2)cc1 | 5.06% (inactive)
Cc1ccc2c(c1)C(=O)c1cc3ccccc3nc1-2 | -59.4% (inactive)
Cn1c(C2COc3ccccc3O2)nc2ccc(-c3cn[nH]c3)cc21 (configuration not stated) | -90.1% (inactive)
Cc1ccc(/C=N/NC(=O)c2cccc(F)c2)c(O)c1 | -36.3% (inactive)
C=CCN(CC=C)C(=O)/C=C/c1cccc([N+](=O)[O-])c1 | 7.6% (inactive)
COCc1cc(C(C)=O)ccc1OCC(=O)c1cc(C)n(-c2ccc(F)cc2)c1C | -1.2% (inactive)
CCOC(=O)c1ccccc1NC(=O)/C=C/c1ccc(OC)cc1 | 4.72% (inactive)
c1cncc(-n2cnc(-c3ccnc(Nc4ccc(N5CCOCC5)cc4)c3)n2)c1 | -10.2% (inactive)
CCC1CN(Cc2cn(CC)nc2C)Cc2cc(OC)ccc2O1 (configuration not stated) | 4.73% (inactive)
COc1ccc(C(=O)n2nnc3ccccc32)cc1 | -1.4% (inactive)
COC(=O)COc1ccc(/C=C2/NC(=O)N(c3ccccc3)C2=O)cc1OC | 11.3% (inactive)
Cc1cc(C)c(/C=C/c2cc(C(F)(F)F)[nH]c(=O)n2)cc1C | -9.26% (inactive)
Cc1ccnc(NC(c2ccc3cccnc3c2O)c2c(F)cccc2Cl)c1 (configuration not stated) | 34.7% (active)
Nc1nc(NCCCN2CCCC2=O)cc(Nc2ccccc2)n1 | -3.84% (inactive) and 0.61% (inactive)
COc1ccc(N2C(=O)CSC2c2ccc(C)cc2)cc1 (configuration not stated) | 1.91% (inactive)
COc1ccc(OC)c(N/C=C(/C#N)c2nc(-c3ccc(OC)c(OC)c3)cs2)c1 | 0.19% (inactive)
CCCCOC(=O)c1cc(-c2ccc(OC)cc2)nc2ccc(Br)cc12 | 0.12% (inactive)

— PubChem BioAssay AID1259422 (The Scripps Research Institute Molecular Screening Center, 2018)
